Assay outcomes (PubChem)
FLuc counter: qHTS profiling assay for firefly luciferase inhibitor/activator using purifed enzyme and Km concentrations of substrates (counterscreen for miR-21 project). AID 588342, 2011. 360,000 compounds, 6.9% hits. purified FLuc, Km substrates, luminescence inhibition. Luciferin 4-monooxygenase (Photinus pyralis), P08659. Potency, µM (highest dose often 57.5 µM), for inactives: at the highest dose activity change, negative = inhibition, actives largely listed as inhibitors;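 note: plate controls were vehicle for no effect and reference inhibitor for full effect; nearly all actives have a fitted effect of over 55% in size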
Target sequence (P08659 whole entry, looked up): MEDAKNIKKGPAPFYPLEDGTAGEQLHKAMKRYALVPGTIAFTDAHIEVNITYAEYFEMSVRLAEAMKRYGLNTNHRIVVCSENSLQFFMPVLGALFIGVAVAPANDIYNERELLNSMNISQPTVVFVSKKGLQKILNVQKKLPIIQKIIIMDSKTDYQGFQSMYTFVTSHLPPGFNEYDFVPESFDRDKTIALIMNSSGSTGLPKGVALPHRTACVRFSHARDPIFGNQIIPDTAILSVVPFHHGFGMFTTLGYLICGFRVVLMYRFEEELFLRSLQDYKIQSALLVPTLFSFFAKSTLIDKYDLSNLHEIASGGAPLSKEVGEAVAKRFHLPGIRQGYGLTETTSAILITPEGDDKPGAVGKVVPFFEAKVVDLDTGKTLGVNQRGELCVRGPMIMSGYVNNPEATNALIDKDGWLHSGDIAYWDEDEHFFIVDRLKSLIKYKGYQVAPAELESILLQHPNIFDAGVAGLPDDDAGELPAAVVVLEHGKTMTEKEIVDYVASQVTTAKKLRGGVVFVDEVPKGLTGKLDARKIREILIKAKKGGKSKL
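Purified P. pyralis luciferase (10nM final) with 10uM D-luciferin and 10uM ATP (Km levels) in 50mM Tris acetate pH 7.5, 10mM Mg acetate, 0.01% Tween-20, 0.05% BSA; qHTS 6-point titration, ~60 µM downward; luminescence read.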
ELG1 genotoxic: qHTS screen for small molecules that induce genotoxicity in human embryonic kidney (HEK293T) cells expressing luciferase-tagged ELG1; HEK293T ELG1-luciferase reporter, luminescence, 16 h; Potency, µM (doses to about 46 µM), for inactives: top-dose activity change, positive = activation, actives largely listed as activators; 330,000 compounds, 1.3% hits; AID 504466, 2011; note: % of control where 0% means no effect; nearly all actives have a fitted effect of over 60% in size
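16 hr compound incubation (37 °C, 5% CO2) of HEK293T cells carrying luciferase-tagged ELG1; luciferase then measured by ONE-Glo luminescence after 30 min at RT.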
Luc counter: Counterscreen for Luciferase (Kinase-Glo TM) Inhibition | Luciferin 4-monooxygenase (Photuris pensylvanica), Q27757 | Potency, µM (doses to about 38.3 µM), for inactives: at the highest dose activity change, negative = inhibition, usual class: inhibitors | 200,000 compounds, 0.28% hits | Kinase-Glo luciferase, ATP luminescence, 8 min; note: % is set by controls: 0 for no effect and ±100 for the full control effect; nearly all actives have a fitted effect of over 60% in size
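Recombinant Kinase-Glo luciferase, 10 uM ATP (linear range), luciferin; imidazole pH 7.2 / KCl / MgCl2 / Tween / BSA buffer; 8 min RT; luminescence.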
Rab9 promoter act: qHTS Assay for Rab9 Promoter Activators; Huh7 Rab9 promoter-luciferase reporter, luminescence, 24 h; Potency, µM (highest dose often 9.22 µM), inactives show at the highest dose activation, negative = inhibition, most hits filed as activators; 320,000 compounds, 2.8% hits; note: % of control where 0% means no effect; nearly all actives have a fitted effect of over 60% in size
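Stable Rab9-luc Huh7, 1500 cells/well, 2 h settle; cmpd in DMSO, 24 h, 37 °C/5% CO2; luciferase reagent 10 min RT; luminescence.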
NPC1 prom act: qHTS Assay for NPC1 Promoter Activators; AID 485313, 2010; Huh7 NPC1 promoter luciferase reporter, 24 h; Potency, µM (titrated, usually from 9.22 µM), without a hit: top-dose activation, actives largely listed as activators; 320,000 compounds, 2.4% hits; note: % of control where 0% means no effect; nearly all actives have a fitted effect of over 60% in size
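Luciferase expression driven by the NPC1 promoter was measured in stably transfected Huh7 cells after a 24 h compound incubation, using a luciferase reagent and a luminescence read.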
SMN2 splice up: qHTS Assay for Enhancers of SMN2 Splice Variant Expression; HEK293 SMN2-luciferase splicing reporter, luminescence, 30-36 h; Potency, µM (highest dose often 46.1 µM), inactives show top-dose activity change, positive = activation, hits mostly activators; 210,000 compounds, 2.8% hits; AID 1458, 2008; note: % of control where 0% means no effect; nearly all actives have a fitted effect of over 55% in size
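HEK293 cells carry an SMN2 minigene-luciferase reporter in which exon 7 inclusion puts luciferase in frame. Cells were seeded at 2000 cells/well, attached for 10-12 hours, then exposed to compounds for 30-36 hours at 37C before ONE-Glo luminescence.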
The depositor's hits bear a star; ? = inconclusive; nt = no result given; [ ] = another dose, or the depositor's remark. In the library only some 7.3% were active in any assay of this set; here they are far more common. Calls come from the whole dose curve; as a rule, active = well fitted curve in the direction sought with a large enough effect; inconclusive = small, poorly fitted or top-dose-only effect, or another doubt; inactive = no such curve, though single readings can be large; an effect the other way counts as inactive or inconclusive. Potency is the fitted concentration of half-maximal effect.

SMILES	FLuc counter	ELG1 genotoxic	Luc counter	Rab9 promoter act	NPC1 prom act	SMN2 splice up
O=C(NC1CCCCC1)c1ccc2c(c1)OCCO2	13µM*	21µM*	nt	3.2µM*	1.4µM*	nt
Cc1cccc(NC(=O)CCc2c(C)nn(-c3ccc(N4CCOCC4)nn3)c2C)c1	15µM*	6%	nt	26%	28%	nt
Cn1c(SCC(=O)NCCc2ccccc2)nnc1-c1ccncc1	2%	-9%	3%	6%	3%	-2%
CC(=O)c1ccc(N2Cc3ccccc3C2=NC(=O)c2cccs2)cc1	?	?	-4%	?	?	14µM*
COC(=O)c1ccc2c(c1)N(Cc1nc(-c3cccc(C)c3)oc1C)C(=O)C1CCCN21 (stereo not drawn)	-1%	9%	-5%	2%	1%	10µM*
Cc1ccccc1SCC(=O)NNC(=O)c1ccccc1O	24µM*	?	nt	20%	4%	nt
C=CCn1c(=O)c2c(C)c(C)sc2n2c(Nc3ccc(OC)cc3)nnc12	1%	1%	0%	5%	-2%	-15%
C/C(=C\c1ccc(N)cc1)c1nc2ccccc2[nH]1	3µM*	?	nt	2.2µM*	2.5µM*	nt
CCCOc1ccc(-c2cn3ccccc3n2)cc1[N+](=O)[O-]	1.7µM*	?	?	2.2µM*	3.2µM*	1.6µM*
Cc1ccc(C)c(OC(C)C(=O)Nc2nccs2)c1 (stereo not drawn)	-14%	-2%	nt	-3%	-6%	nt
O=C(NCC1(c2ccccc2)CCCC1)c1ccc(Br)cc1	5%	-2%	5%	-6%	-5%	-36%
O=C1c2ccccc2-c2n[nH]c3cccc1c23	nt	nt	-1%	6%[46.1 µM]	?	10%
O=C(CSc1ncnc2ccccc12)Nc1ccc2c(c1)OCO2	-9%	-23%	5%	-8%	2%	-30%
Cc1cccc(-c2nnc(SCCC(=O)O)o2)c1	11µM*	nt	nt	nt	nt	-15%
Cc1noc(C)c1COc1ccc(C(=O)N2CCN(c3ccccc3F)CC2)cc1	4%	0%	nt	-2%	1%	nt
COc1ccc(/C=C/C(=O)N(C)C2CCCCC2)cc1Br	24µM*	?	-2%	22%	16%	?
Cc1c(Cl)ccc2sc(NC(=O)C3CC3)nc12	?	7%	nt	10%	20%	nt
c1ccc2c(c1)[nH]c1ccccc12	nt	nt	nt	nt	nt	-3%
CC(=O)N1CCN(c2ccc(NC(=O)c3cccc(Cl)c3)cc2)CC1	?	?	nt	?	2.2µM*	nt
O=C(Oc1ccc2c(c1)O/C(=C\c1ccncc1)C2=O)c1cccs1	-18%	-1%	nt	-1%	1%	nt
COc1cccc(NC(=O)Nc2cccs2)c1	24µM*	2%	-8%	?	19%	?
CCN(CCCNC(=O)CSc1cc(=O)n(C)c2cc(Cl)ccc12)c1ccccc1	-15%	nt	nt	nt	nt	-1%
Cc1ccc(CNc2ccc(N3CCOCC3)cc2)cc1	8.5µM*	?	nt	2.8µM*	4µM*	nt
Cc1nc2ccccn2c1C(=O)N/N=C/c1ccc(CNC(=O)C(=O)Nc2ccccc2)o1	19µM*	3%	-3%	2%	-5%	?
O=C(Nc1ccn(Cc2ccccc2)n1)c1ccc(F)cc1	6.7µM*	?	-4%	2.8µM*	2µM*	4%
Cc1cccc(C(=O)Nc2nc3ccc(S(C)(=O)=O)cc3s2)c1	2.1µM*	?	nt	?	2.2µM*	nt
COc1cc(NC2c3ccccc3C(=O)N2c2ccc(C)cn2)cc(OC)c1OC (stereo not drawn)	?	?	-16%	?	?	11µM*
CCN1C(=O)[C@@H]2[C@@H](c3ccc(-c4ccc(Cl)c(Cl)c4)c(OC)c3)N3CCCC[C@@]3(C(=O)OC)[C@@H]2C1=O	-1%	1%	nt	-2%	-7%	nt
